# Measured values as given in PubChem BioAssay AID1851 (National Center for Advancing Translational Sciences (NCATS), 2009).
# The campaign covered roughly 16,000 compounds. About 4,000 (25%) were called active. Not shown: some 26% with an inconclusive outcome. The list is a sample of the results. A number with no mark means an inactive call. The call rests on the fitted dose curve; in most records, active means well fitted curve in the direction sought with a large enough effect; inconclusive means small, poorly fitted or top-dose-only effect, or effect the other way; inactive means no such curve, though single readings can be large or run the other way.
# Target: Cytochrome P450 2C9 (Homo sapiens) (UniProt P11712)
# Sequence (P11712 whole entry, looked up): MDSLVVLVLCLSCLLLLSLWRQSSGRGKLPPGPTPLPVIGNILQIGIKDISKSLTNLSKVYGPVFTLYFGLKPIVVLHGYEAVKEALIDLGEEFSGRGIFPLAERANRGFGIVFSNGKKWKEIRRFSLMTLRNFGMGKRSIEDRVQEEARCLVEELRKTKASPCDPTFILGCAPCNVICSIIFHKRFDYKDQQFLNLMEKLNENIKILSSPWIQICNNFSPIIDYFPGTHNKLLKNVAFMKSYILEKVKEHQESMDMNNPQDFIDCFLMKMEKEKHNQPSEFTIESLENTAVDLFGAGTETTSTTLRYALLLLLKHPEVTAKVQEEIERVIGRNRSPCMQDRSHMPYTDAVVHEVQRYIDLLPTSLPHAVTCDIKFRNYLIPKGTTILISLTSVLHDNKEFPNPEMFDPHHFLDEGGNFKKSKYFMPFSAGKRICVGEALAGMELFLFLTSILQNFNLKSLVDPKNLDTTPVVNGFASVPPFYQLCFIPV
# Assay: Cytochrome panel assay with activity outcomes
# Details: recombinant CYP, pro-luciferin dealkylation, luminescence, p450-cyp2c9; series mostly up to 57.1 µM
# On the % scale 0 is the no-effect control and ±100 the full control effect.
SMILES,"activity, negative = inhibition",AC50
O=C(O)CC[C@@H](C(=O)O)N1C(=O)c2ccccc2C1=O,,inactive
N=C1/C(=C\c2ccc(SCc3ccco3)o2)C(=O)N=C2SC=NN12,,0.447 µM (active)
O=C(Nc1ccccc1)N(Cc1ccccc1)CC(O)C(F)(F)F (configuration not stated),,12.6 µM (active)
COc1ccc(Nc2nnc(-c3ccc(N4CCOCC4)c([N+](=O)[O-])c3)c3ccccc23)cc1,,3.16 µM (active)
c1ccc(CCCNc2nnnc3ccccc23)cc1,-19.1% [at 11.4 µM],
CCc1ccc(-c2ccc(C(=O)C(F)(F)F)[nH]2)cc1,,inactive
NC(=O)OC[C@H](O)COc1ccc(Cl)cc1,13.5% [at 25.6 µM],
CC(=O)Nc1ccc(S(=O)(=O)N=S(C)C)cc1,,inactive
CN1CCN(c2ncc3ncc(=O)n(C[C@H]4CCCO4)c3n2)CC1,,inactive
CO[C@@H]1COC(=O)[C@@H](C)NC(=O)C/C=C\[C@@H](C)[C@H](NS(=O)(=O)c2ccc(C)cc2)COC(=O)[C@H](C)NC(=O)C/C=C\[C@H]1C,9.56% [at 11.4 µM],
COc1ccc(/C=C2\N=C(SC)N(C)C2=O)cc1,,25.1 µM (active)
CCOC(=O)C(C)Sc1ncc(OC)c(Sc2ccc(Cl)cc2)n1 (configuration not stated),,2.51 µM (active)
CC(C)(C)NS(=O)(=O)c1ccc(NC(=O)c2cc(-c3ccccc3)nc3ccccc23)cc1,,6.31 µM (active)
CCN1CCc2nc(N)oc2CC1,,inactive
C[C@@H](CCc1ccc(O)cc1)NCCc1ccc(O)c(O)c1,,inactive
c1cc(CNCCCN2CCOCC2)ccn1,,inactive
CCOC(=O)NNC1CC(=O)N(c2ccc(OC)cc2)C1=O (configuration not stated),,inactive
c1ccc(CCSc2nccn2-c2ccccc2)cc1,,15.8 µM (active)
CS(=O)(=O)c1ccccc1-c1nc(-c2cc(C(F)(F)F)cc(C(F)(F)F)c2)no1,,inactive
CCC/C=C(\CCC)C(NS(=O)(=O)c1cccc2cccnc12)c1ccc(C(=O)OC)cc1 (configuration not stated),,1.58 µM (active)
N#C[C@H](c1ccccc1)N1CCCN([C@@H](C#N)c2ccccc2)C1c1ccccc1O (some centres not stated),,3.16 µM (active)
CC[N+](C)(C)c1cccc(O)c1,-2.67% [at 25.6 µM],
COc1cc2nc(N(C)CCCNC(=O)[C@@H]3CCCO3)nc(N)c2cc1OC,,inactive

SMILES,"activity, negative = inhibition",AC50
CCS(=O)(=O)Nc1ccc(C2=NN(C(=O)c3ccco3)C(c3ccc(C)cc3)C2)cc1 (configuration not stated),,2.24 µM (active)
Cc1ccc(C(=O)COC(=O)CNC(=O)C(c2ccccc2)c2ccccc2)cc1[N+](=O)[O-],,inactive
O=C(Nc1ccccc1N1CCOCC1)c1cnccn1,,2 µM (active)
COc1ccc(C(=O)N2CCC3(CCN(C(=O)Nc4cccc(F)c4)CC3)CC2)cc1,,inactive
Clc1ccc(COn2c(-c3ccccc3)nc3ccccc32)cc1,,10 µM (active)
NS(=O)(=O)c1ccc(N=Nc2cc3ccccc3c(C(=O)O)c2O)cc1,-1.93% [at 11.4 µM],
COCC(=O)N1CCC[C@@]2(CCN(Cc3ccc(C#N)cc3)C2)C1,,inactive
O=C(Cc1cccc2ccccc12)N/N=C/c1ccc(Sc2nc3ccccc3s2)o1,,0.282 µM (active)
CC(C)NC[C@H]1CCc2cc(CO)c([N+](=O)[O-])cc2N1,,inactive
O=S(=O)(c1cnccc1N1CCN(CCO)CC1)N1CCCC1,8.09% [at 11.4 µM],
O=C(/C=C/c1ccc2ccccc2c1)c1ccoc1,,inactive
C[C@@H](c1ccccc1)N1C(=O)[C@@H]2[C@H]3C(=CC[C@H]2C1=O)C(=O)[C@H]1O[C@H]1[C@H]3O,-6.91% [at 11.4 µM],
CCOC(=O)c1cnn(-c2nc(-c3cccc(F)c3)cs2)c1C(F)(F)F,,2.24 µM (active)
CC(=O)OC[C@@H]1O[C@@H](O/N=C2/C[C@@H](O)[C@@H](O)[C@@H]3[C@@H]4C(=O)N(C[C@@H]5CCCO5)C(=O)[C@H]4CC[C@@H]23)[C@H](OC(C)=O)[C@H](OC(C)=O)[C@@H]1OC(C)=O,-5.55% [at 11.4 µM],
Cc1cc2ncn(/N=C/c3ccc([N+](=O)[O-])o3)c2cc1C,,inactive
CC(=O)N1CCC2(CCCN(c3cccc(-c4ccccc4)c3)C2)CC1,,12.6 µM (active)
CC(=O)c1cc2ccccc2oc1=O,2.93% [at 25.6 µM],
O=C(CSc1nc2ccccc2[nH]1)NCCN1CCCCC1,,inactive
CC(C)=CCC/C(C)=C/CO/N=C1/C[C@@H](O)[C@@H](O)[C@@H]2[C@@H]3C(=O)N(Cc4ccccc4)C(=O)[C@H]3CC[C@@H]12,24.4% [at 11.4 µM],
N#C/C(=C\Nc1ccccn1)C(=O)C1CC1,2.34% [at 11.4 µM],
O=C(CCCNS(=O)(=O)c1cccc2nsnc12)NCCc1ccccc1,,11.2 µM (active)
COC(=O)[C@@]1(Cc2ccc(OC)cc2)[C@@H]2C(=CC(=O)[C@H]2CC(=O)C(=O)N2CCCC2)CN1C(=O)c1ccccc1,,10 µM (active)
CCOC(=O)c1c(-c2cccc(C)c2)csc1NC(=O)c1c(-c2ccccc2)noc1C,,inactive

SMILES,"activity, negative = inhibition",AC50
Cc1ccccc1CS(=O)(=O)Cc1ccc(C(=O)NCc2cccnc2)o1,,5.01 µM (active)
COC(=O)C/C=C\[C@@H](C)[C@@H](/C=N\O[C@@H](C)CN1CCCCc2nc(C)c(C)cc21)NS(=O)(=O)c1ccc(C)cc1,-13.5% [at 11.4 µM],
CNC(=S)NNC(=O)c1sccc1OCc1ccc(C)cc1,,inactive
O=C(c1cccc(F)c1)N1CCC2(CCN(Cc3nccs3)CC2)CC1,,15.8 µM (active)
CC(C)NC[C@@H](O)COc1ccccc1-n1cccc1,,inactive
Cc1c(O)c(=O)n(-c2ccccc2)n1C,,inactive
Cc1sc2nc(SCC(=O)C(C)(C)C)n(Cc3ccco3)c(=O)c2c1C,,1.58 µM (active)
C[C@@H](C(=O)O)/C(=C/c1ccc2c(c1)OCO2)C(=O)O,,2.51 µM (active)
CCCCOc1ccc(CC(=O)NO)cc1,-15.6% [at 25.6 µM],
Nc1nc(-c2cccc([N+](=O)[O-])c2)cc(-c2cc(-c3cccc([N+](=O)[O-])c3)nc(N)n2)n1,20.9% [at 11.4 µM],
COC(=O)c1cc(OC)c(OC)cc1NC(=S)N1CCN(C)CC1,,inactive
COCCn1c(=O)c(-c2ccc(OC)cc2)nc2cnc(Oc3cccc(Cl)c3)nc21,,0.631 µM (active)
Cc1ccc(/C(O)=C2/C(=O)C(=O)N(CCCn3ccnc3)C2c2ccccn2)cc1 (configuration not stated),,4.47 µM (active)
COc1cc(/C=C(/C#N)c2nc3ccccc3[nH]2)ccc1Oc1ncccc1[N+](=O)[O-],,2 µM (active)
Cc1ccccc1/C=C\C1=NCCN1,,inactive
O=C(CCCCCn1c(=S)[nH]c2cc3c(cc2c1=O)OCO3)N1CCN(C2CCCCC2)CC1,,1.12 µM (active)
Cc1nc2cnc(Oc3ccccc3)nc2n(CCc2ccccc2)c1=O,,inactive
O=S(=O)(c1ccccc1)N1CCC2(CCCN(c3ccccn3)C2)CC1,,1 µM (active)
O=C(O)c1ccc(S(=O)(=O)N=Nc2c(O)[nH]c3ccccc23)cc1,3.79% [at 11.4 µM],
N#CCCn1c(=O)c(CCc2ccccc2)nc2cnc(OCc3ccccc3)nc21,,15.8 µM (active)
N=c1c(C(=O)NC2CCCC2)cc2c(=O)n3ccccc3nc2n1C1CCCC1,,inactive
Cn1c(=O)c2[nH]c([C@@H]3CC(=O)C[C@H](c4nc5c([nH]4)c(=O)n(C)c(=O)n5C)N3)nc2n(C)c1=O,2.38% [at 11.4 µM],
CCOC(=O)C1=C(C)C(c2ccccc2OC)NC(=S)N1 (configuration not stated),,15.8 µM (active)

SMILES,"activity, negative = inhibition",AC50
COc1ccc(NC(=O)N2CCCC3(CCN(C(=O)c4c(C)noc4C)CC3)C2)cc1,,inactive
CN(Cc1ccco1)c1cc(-c2ccc3c(c2)OCO3)ncn1,-13% [at 2.29 µM],
NC(=NCc1ccccc1)NC(=O)c1nc(Cl)c(N)nc1N,,inactive
NC(=O)c1cccc(N)c1,,12.6 µM (active)
O=C(O)c1c[nH]c2cc(OCc3ccccc3)ccc2c1=O,-11.1% [at 11.4 µM],
COc1ccc2ccccc2c1/C=C\C(=O)c1ccccc1,,1.26 µM (active)
CC(=O)N1CCN(C(=O)CC2OC(=O)c3ccccc32)CC1 (configuration not stated),,15.8 µM (active)
Cc1cc(NC(=O)CSc2nc3ccsc3c(=O)n2Cc2ccccn2)n[nH]1,,28.2 µM (active)
Cc1cccc(Oc2ncc(-c3ccc(Cl)cc3)cn2)c1C,,inactive
CN(C(=S)NC(=O)c1ccccc1Br)C1CCCCC1,,inactive
CN(C)C(=O)c1ccc(-c2nc(Nc3ccccc3)c3ccccc3n2)cc1,-13.3% [at 2.29 µM],
O=C(Cc1ccc(Br)cc1)Nc1ccccc1Sc1ccccc1,,2.82 µM (active)
CCOC(=O)c1cnc2ccc(C)cc2c1Sc1ccccc1C(=O)OC,,1.41 µM (active)
CCOC(=O)N/N=C/c1ccc(F)cc1,,inactive
O=C(Nc1cccn(Cc2c(Cl)cccc2Cl)c1=O)c1ccc(Cl)cc1Cl,,3.55 µM (active)
O=C(Nc1cccc(F)c1)N1CCCC2(CCN(C(=O)c3cc(C(F)(F)F)cc(C(F)(F)F)c3)CC2)C1,,inactive
Cc1n[nH]c(C)c1N=Nc1cc(Cl)ccc1Cl,,inactive
NCCSSCCN,,inactive
Cn1cnc([N+](=O)[O-])c1SCC(=O)O,4.52% [at 11.4 µM],
CN(C)C(=O)c1ccc(-c2nccc(NCc3ccccc3)n2)cc1,-14% [at 2.29 µM],
C/C(CCN1CCc2nc(-c3ccccc3)c(-c3ccccc3)cc2C1)=N\OC[C@@H](C)[C@H](OCc1ccccc1)C(C)C,-9.58% [at 11.4 µM],
COc1ccc(S(N)(=O)=O)cc1C(=O)NCCCN1CCN(c2ccc(C)cc2)CC1,,inactive
COC(=O)c1sc2ncccc2c1OCc1c(Cl)cccc1Cl,,1.78 µM (active)
